# The list is not random: actives were taken first. Their share in the collection is about 1.9%.
# p53null 32C kill – kills p53 null cells at the permissive temperature | H1299-neo p53 null cells, ATP luminescence, 24 h, 32C | Potency, µM (titrated, usually from 46.1 µM), for the others: at the highest dose activity change, negative = cytotoxicity, actives largely listed as cytotoxic | actives 0.62% (n = 55,000);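 further: 0% = DMSO only and -100% = full killing by 100 µM tamoxifen; nearly all actives have a fitted effect of over 55% in size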
#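 Overnight 37C seeding (600 cells/well) of H1299-neo preceded a 24 hr, 32C exposure to compounds up to 46 uM. ATP levels, read by luminescence after 20 min at RT, indicated surviving cells.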
# HTT-AS act – activators of huntingtin-antisense promoter activity | HEK293 HTT-AS promoter firefly luciferase reporter, 24 h; response scale: percent change from vehicle, -100% = no light | Potency, µM (series often up to 57.5 µM), inactives show at the top dose activity change, positive = activation, most hits filed as activators | actives 0.24% (n = 48,000) | AID 1508624; further: nearly all actives have a fitted effect of over 55% in size
#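 Firefly luciferase signal from promoter-reporter HEK293 cells was scaled between vehicle (0%) and zero RLU (-100%). Compounds were tested at final concentrations of up to 57.5 uM over 24 h at 37 degrees C. PTC124 at 50 uM final served as control inhibitor.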
# p53null 39C tox – selectivity test: cytotoxicity in p53 null cells, nonpermissive temperature. H1299 p53-null (neo) cells, 39C, ATPlite viability, 24 h. Potency, µM (series often up to 46.1 µM), inactives show top-dose activity, negative = cell killing, usual class: cytotoxic. actives 0.97% (n = 55,000). AID 904;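 further: 0% = DMSO only and -100% = full killing by 100 µM tamoxifen; nearly all actives have a fitted effect of over 50% in size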
#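 H1299 lung cancer cells, p53-null (H1299-neo) or expressing p53 A138V (H1299-p53A138V), were plated overnight at 37C, then exposed to compounds at up to 46 uM for 24 hr at 39C. Viability was read by ATP-based luminescence.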
# HTT promoter inh – inhibits huntingtin promoter activity. HEK293 HTT promoter firefly luciferase reporter, 24 h. Potency, µM (series often up to 57.5 µM), for inactives: at the highest dose activity change, negative = inhibition, actives largely listed as inhibitors. actives 0.93% (n = 48,000); further: nearly all actives have a fitted effect of over 50% in size
#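 HEK293 cells carrying firefly luciferase reporters were seeded at 2,500 per well in Opti-MEM and cultured for 24 h. They were then treated with compounds at up to 57.5 uM final for 24 h at 37 degrees C before Dual-Glo luminescence readout.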
# Active calls of the source: *; ? = inconclusive; . = not tested or not shown. The call rests on the fitted dose curve; in most records, active means well fitted curve in the direction sought with a large enough effect; inconclusive means small, poorly fitted or top-dose-only effect, or another doubt; inactive means no such curve, though single readings can be large; an effect the other way counts as inactive or inconclusive. Potency means the concentration at half of the fitted maximal effect.
SMILES,p53null 32C kill,HTT-AS act,p53null 39C tox,HTT promoter inh
O=C(Nc1cccc(Cl)c1)c1cc(-c2ccc3c(c2)OCCO3)on1,?,-32%,?,?
O=S(=O)(Nc1cccc(-c2ccc(N3CCCCC3)nn2)c1)c1cccs1,16µM*,.,10µM*,.
Cc1ccc2scc(N3CCCCC3)c(=O)c2c1,10µM*,?,13µM*,6%
CSc1ccc(CCNc2ncnc3onc(-c4ccc(Cl)cc4)c23)cc1,2%,-53%,14%,18µM*
CCS(=O)(=O)c1ncc(Cl)c(C(=O)N2CCN(c3cccc(Cl)c3)CC2)n1,?,-95%,3.2µM*,?
COc1ccccc1NC(=O)c1ncn(-c2ccccc2)n1,?,?,?,65%
Cc1cn2c(=O)cc(COC(=O)c3cccc(NC(=O)c4ccc(C(C)(C)C)cc4)c3)nc2s1,2.5µM*,-2%,0.79µM*,-11%
Cc1ccccc1NS(=O)(=O)c1ccc2c(c1)NC(=O)CCS2,-5%,-26%,-14%,-22%
COc1ccccc1Nc1c2c(nc3ccc(NC(=O)c4cccc(OC)c4OC)cc13)CCCC2,-22%,-51%,14%,?
CC(=O)Nc1cc(-c2nc3ccccc3s2)ccc1C,?,6.3µM*,?,64%
Cc1ccc(CCNC(=O)c2ccc3c(c2)nc2n3CCOC2)cc1,-5%,2%,-10%,21%
Cc1nc2sccn2c(=O)c1S(=O)(=O)Nc1ccc(N2CCOCC2)c(Cl)c1,1%,-27%,3%,?
CCOc1ccccc1CNC(=O)c1oc2ccc3c(c2c1C)C(=O)CC(C)(C)O3,?,?,6%,11%
O=S(=O)(Nc1cccc(-c2ccc(N3CCCCC3)nn2)c1)c1ccc(Cl)s1,16µM*,.,10µM*,.
COC(=O)c1ccc(CN(Cc2ccc(OC)c(OC)c2)S(=O)(=O)c2cc(C(=O)Nc3cccc(C)c3)ccc2F)cc1,0%,-3%,-6%,-20%
O[C@@H](COc1cccc2ncccc12)CN1CCN(C2c3ccccc3[C@@H]3[C@H](c4ccccc42)C3(F)F)CC1 (stereo partly specified),.,-34%,.,?
Cc1ccccc1CC1C(=O)Nc2ccc(Br)cc21 (stereo unspecified),-7%,-24%,-12%,?
CCCCCCCCCCCCc1ccc(S(=O)(=O)Nc2nncs2)cc1,.,-1%,.,1%
O=C(C1CCC(CNS(=O)(=O)c2cccs2)CC1)N1CCN(c2ccc(Cl)cc2)CC1 (stereo unspecified),27%,-76%,-1%,4µM*
CC(C)C[C@@H]1[C@H](c2ccccc2)OC(=O)N1CCCN1CCCCCC1,.,-4%,.,-8%
CCOC(=O)C1=C(C)NC2=C(C(=O)CC(C)(C)C2)C1c1ccc(-c2ccccc2)cc1 (stereo unspecified),.,-29%,.,?
COCCCNC(=O)c1ccc(CSc2nc3cccnc3n2Cc2ccc(OC)cc2)cc1,4%,-15%,-25%,-11%
CCOc1ccccc1CNC(=O)C1CCN(c2nnc(C)c3c(C)n(-c4ccc(C)cc4)nc23)CC1,?,-41%,16µM*,?
c1ccc2cc(OCc3nc4ccccc4[nH]3)ccc2c1,11µM*,.,11µM*,.
COc1cc2ccccc2cc1C(=O)Nc1cccc(-c2nc3cc(C)c(C)cc3o2)c1,-11%,-74%,8%,7.1µM*
SMILES,p53null 32C kill,HTT-AS act,p53null 39C tox,HTT promoter inh
COc1ccc(NC(=O)c2oc3ccc4c(c3c2C)C(=O)CC(C)(C)O4)cc1OC,13µM*,?,3.2µM*,39%
COc1cc(C)c(Sc2cnc(NC(=O)c3ccc(CNC(C)C(C)C)cc3)s2)cc1C(=O)N1CCN(C(C)=O)CC1 (stereo unspecified),.,-12%,.,?
Cc1ccc(-c2nc3scc(CCNS(=O)(=O)c4ccc(Oc5ccccc5)cc4)n3n2)cc1,-12%,-84%,25%,20µM*
CCOc1ccc(-c2nc(CSCC(=O)NCCc3ccccc3)c(C)o2)cc1,1%,-50%,37%,7.1µM*
CCOC(=O)c1ccc(-c2ccc(/C=C(\C#N)c3nc4ccc(C)cc4[nH]3)o2)cc1,?,7%,6.3µM*,?
CSc1n[nH]c(NCc2ccc(Cl)cc2)n1,-26%,.,3%,.
Cc1ccc(C)c(N2CCN(C(=O)c3ccc4c(c3)c(C)c(C)n4C)CC2)c1,34%,-27%,25µM*,-26%
Cc1cccc(-n2ncc3c(NCCOCCO)ncnc32)c1,?,4µM*,26%,39%
CC(C)c1ccc(S(=O)(=O)/N=C2/C=C(Sc3ncn[nH]3)C(=O)c3ccccc32)cc1,6.3µM*,.,.,.
COc1ccc(N2CCN(C(=O)C(C)n3nc(C)c4sc5ccccc5c4c3=O)CC2)cc1 (stereo unspecified),-20%,2%,13µM*,0%
CCc1nnc(NC(=O)c2nc(S(=O)(=O)Cc3ccc(C)cc3)ncc2Cl)s1,?,-94%,16µM*,?
Cc1nc(C)c(-c2ccc(SCC(=O)Nc3ccc(Cl)c(Cl)c3)nn2)s1,0%,-32%,8%,18µM*
COc1ccc(NC(=O)Cn2c(SCc3ccc(F)cc3)nc3cccnc32)cc1OC,?,-2%,?,?
Cc1ccc2sc(-c3ccc(NC(=O)CCN4C(=O)c5ccccc5C4=O)cc3)nc2c1,-11%,.,.,.
CCCCOCCOc1nc(-c2ccc(C(=O)O)c(F)c2)sc1C,.,15%,.,8%
O=C(NCCc1ccccc1Cl)c1ccc2c(c1)nc1n2CCCCC1,3.2µM*,-70%,2.5µM*,?
N#CCNC(=O)c1ccc(-c2ccnc(Nc3ccc(N4CCOCC4)cc3)n2)cc1,.,?,.,3%
Cc1ccc2scc(N3CCCCC3C)c(=O)c2c1 (stereo unspecified),13µM*,?,16µM*,9%
CCOC(=O)c1ccc2ncc(C(=O)OCC)c(NCCc3ccc(OC)c(OC)c3)c2c1,16%,-18%,94%,-19%
Cc1ccc(NC(=O)CCc2c(C)nc3cc(-c4ccccc4)nn3c2C)cc1F,-2%,-71%,?,2µM*
N#Cc1c(-n2ncnc2-c2ccc(F)cc2)sc2c1CCCCC2,10µM*,-62%,?,?
CC(O)(C#Cc1ccc2c(c1)N(c1nc(N)ncc1Cl)CC2)c1nccs1 (stereo unspecified),.,-23%,.,?
Cc1ccc(C2=CC(c3ccccc3C)n3c(nc4ccccc43)N2)cc1 (stereo unspecified),1.3µM*,?,?,-2%

# Screening data from PubChem.
